The values below come from ChEMBL document CHEMBL1961873, “Compounds: GSK PKIS; Assays: Nanosyn kinase panel” (2012).

Assay [1] concerns the target Serine/threonine-protein kinase MRCK alpha (Homo sapiens) (UniProt Q5VT25). The conditions noted are these: at 0.1 µM.
For assay [2] the target is unchanged. The conditions noted are these: at 1 µM.
For assay [3], the target named is Serine/threonine-protein kinase MRCK beta (Homo sapiens) (UniProt Q9Y5S2). The conditions noted are these: at 0.1 µM.
Serine/threonine-protein kinase MRCK beta (Homo sapiens), sequence (Q9Y5S2 whole entry): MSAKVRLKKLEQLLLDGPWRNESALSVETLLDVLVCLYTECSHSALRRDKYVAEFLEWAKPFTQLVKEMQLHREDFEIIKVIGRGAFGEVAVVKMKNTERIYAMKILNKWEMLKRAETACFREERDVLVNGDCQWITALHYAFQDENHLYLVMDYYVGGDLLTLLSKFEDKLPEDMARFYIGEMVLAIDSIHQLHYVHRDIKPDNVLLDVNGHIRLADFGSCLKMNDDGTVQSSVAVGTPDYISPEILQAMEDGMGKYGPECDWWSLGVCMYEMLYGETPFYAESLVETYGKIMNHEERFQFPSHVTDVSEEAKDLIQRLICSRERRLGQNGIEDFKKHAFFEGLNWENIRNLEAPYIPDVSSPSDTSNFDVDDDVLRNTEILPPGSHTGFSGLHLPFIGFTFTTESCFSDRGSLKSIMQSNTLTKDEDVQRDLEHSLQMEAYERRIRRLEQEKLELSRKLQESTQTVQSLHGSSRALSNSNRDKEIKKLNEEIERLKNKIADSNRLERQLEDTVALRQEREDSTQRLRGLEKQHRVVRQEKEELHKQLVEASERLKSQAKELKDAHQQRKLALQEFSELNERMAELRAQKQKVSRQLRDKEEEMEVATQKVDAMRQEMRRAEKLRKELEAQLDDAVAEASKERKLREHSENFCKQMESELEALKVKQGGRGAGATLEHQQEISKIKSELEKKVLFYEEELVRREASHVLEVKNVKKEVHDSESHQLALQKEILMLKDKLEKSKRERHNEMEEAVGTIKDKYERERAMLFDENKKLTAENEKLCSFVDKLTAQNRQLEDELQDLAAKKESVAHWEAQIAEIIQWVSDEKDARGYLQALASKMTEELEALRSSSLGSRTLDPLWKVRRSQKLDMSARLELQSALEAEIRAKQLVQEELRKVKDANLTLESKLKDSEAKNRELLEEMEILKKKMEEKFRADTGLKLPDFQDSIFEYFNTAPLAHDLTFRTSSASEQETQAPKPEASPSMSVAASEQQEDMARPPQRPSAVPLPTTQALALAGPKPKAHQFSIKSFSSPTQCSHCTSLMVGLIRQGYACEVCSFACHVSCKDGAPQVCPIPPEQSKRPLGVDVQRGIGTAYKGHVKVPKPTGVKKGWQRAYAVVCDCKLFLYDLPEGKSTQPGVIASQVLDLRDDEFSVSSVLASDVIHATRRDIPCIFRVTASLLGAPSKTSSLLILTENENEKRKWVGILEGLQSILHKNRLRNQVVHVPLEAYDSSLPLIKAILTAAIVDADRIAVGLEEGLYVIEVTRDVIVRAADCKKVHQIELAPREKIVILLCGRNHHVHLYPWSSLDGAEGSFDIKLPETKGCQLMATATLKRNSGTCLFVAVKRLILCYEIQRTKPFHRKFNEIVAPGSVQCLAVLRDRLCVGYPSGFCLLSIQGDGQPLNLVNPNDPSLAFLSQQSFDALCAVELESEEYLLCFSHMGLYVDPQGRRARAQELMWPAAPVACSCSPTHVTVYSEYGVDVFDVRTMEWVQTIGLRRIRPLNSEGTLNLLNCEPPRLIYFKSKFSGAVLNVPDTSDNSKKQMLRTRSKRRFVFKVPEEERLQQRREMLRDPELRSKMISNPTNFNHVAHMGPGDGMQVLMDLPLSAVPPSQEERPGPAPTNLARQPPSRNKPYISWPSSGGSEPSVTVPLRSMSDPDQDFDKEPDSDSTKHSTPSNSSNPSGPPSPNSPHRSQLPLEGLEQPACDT
Assay [4] has the same target. As to conditions: at 1 µM.
The target in assay [5] is Ribosomal protein S6 kinase alpha-5 (Homo sapiens) (UniProt O75582). The conditions noted are these: at 0.1 µM.
Ribosomal protein S6 kinase alpha-5 (Homo sapiens), sequence (O75582 whole entry, looked up): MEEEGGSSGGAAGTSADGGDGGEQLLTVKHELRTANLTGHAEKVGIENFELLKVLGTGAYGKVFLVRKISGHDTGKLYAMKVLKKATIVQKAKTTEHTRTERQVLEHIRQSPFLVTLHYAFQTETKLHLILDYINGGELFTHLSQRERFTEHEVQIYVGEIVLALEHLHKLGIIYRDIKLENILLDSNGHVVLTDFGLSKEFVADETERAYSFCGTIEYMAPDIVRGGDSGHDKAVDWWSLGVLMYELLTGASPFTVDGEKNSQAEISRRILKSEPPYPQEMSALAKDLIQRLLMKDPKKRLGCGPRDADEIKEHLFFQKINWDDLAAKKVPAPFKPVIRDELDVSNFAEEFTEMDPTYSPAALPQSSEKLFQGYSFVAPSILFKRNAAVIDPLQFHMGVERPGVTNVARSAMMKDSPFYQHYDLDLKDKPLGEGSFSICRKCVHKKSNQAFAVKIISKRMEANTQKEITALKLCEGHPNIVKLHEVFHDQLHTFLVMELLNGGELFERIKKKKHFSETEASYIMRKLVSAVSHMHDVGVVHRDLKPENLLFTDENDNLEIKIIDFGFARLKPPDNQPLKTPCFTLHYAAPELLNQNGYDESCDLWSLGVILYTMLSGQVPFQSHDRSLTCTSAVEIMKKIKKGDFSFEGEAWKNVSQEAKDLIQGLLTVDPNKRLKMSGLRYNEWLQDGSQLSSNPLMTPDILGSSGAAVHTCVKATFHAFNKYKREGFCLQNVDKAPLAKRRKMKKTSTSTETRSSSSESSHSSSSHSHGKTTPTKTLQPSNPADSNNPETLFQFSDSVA
Assay [6] has the same target. As to conditions: at 1 µM.
The target in assay [7] is Ribosomal protein S6 kinase alpha-4 (Homo sapiens) (UniProt O75676). The conditions noted are these: at 0.1 µM.
For assay [8] the target is unchanged. As to conditions: at 1 µM.
Assay [9] concerns the target Ribosomal protein S6 kinase beta-1 (Homo sapiens) (UniProt P23443). As to conditions: at 0.1 µM.
The target is the same in assay [10]. As to conditions: at 1 µM.
In assay [11] the target is T1, 3-phosphoinositide-dependent protein kinase 1 (Homo sapiens) (UniProt O15530).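 Further: values are mean inhibition of PDK1.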
T1 sequence (whole entry): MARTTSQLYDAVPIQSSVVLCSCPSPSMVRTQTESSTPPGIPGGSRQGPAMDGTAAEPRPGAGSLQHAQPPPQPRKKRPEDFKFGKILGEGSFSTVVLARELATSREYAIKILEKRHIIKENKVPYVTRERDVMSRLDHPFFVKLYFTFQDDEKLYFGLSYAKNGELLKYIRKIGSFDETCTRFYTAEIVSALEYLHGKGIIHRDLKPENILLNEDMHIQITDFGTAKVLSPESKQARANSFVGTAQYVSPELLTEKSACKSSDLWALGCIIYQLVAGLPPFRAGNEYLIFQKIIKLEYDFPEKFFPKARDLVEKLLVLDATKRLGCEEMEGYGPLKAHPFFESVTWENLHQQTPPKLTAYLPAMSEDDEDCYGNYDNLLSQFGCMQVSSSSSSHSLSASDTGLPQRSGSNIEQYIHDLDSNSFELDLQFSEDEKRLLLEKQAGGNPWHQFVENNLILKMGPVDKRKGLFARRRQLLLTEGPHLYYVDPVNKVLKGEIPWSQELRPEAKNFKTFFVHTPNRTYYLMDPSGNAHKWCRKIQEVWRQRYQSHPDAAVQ
As to conditions: at 0.1 µM.

The target of assay [12] is cAMP-dependent protein kinase catalytic subunit alpha (Homo sapiens) (UniProt P17612). The conditions noted are these: at 0.1 µM.
Assay [13] has the same target. As to conditions: at 1 µM.
The target of assay [14] is Protein kinase C alpha type (Homo sapiens) (UniProt P17252). The conditions noted are these: at 0.1 µM.
Assay [15] has the same target. As to conditions: at 1 µM.
Assay [16] has as its target Protein kinase C beta type (Homo sapiens) (UniProt P05771). The conditions noted are these: at 0.1 µM.
Assay [17] shares this target. As to conditions: at 1 µM.
The target of assay [18] is Protein kinase C eta type (Homo sapiens) (UniProt P24723). The conditions noted are these: at 0.1 µM.
Assay [19] shares this target. The conditions noted are these: at 1 µM.
The target in assay [20] is Protein kinase C gamma type (Homo sapiens) (UniProt P05129). As to conditions: at 0.1 µM.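 Further: values are mean percent inhibition of PKC gamma.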

Molecules are shown by their SMILES.

Ribosomal protein S6 kinase beta-1 (Homo sapiens), sequence (P23443 whole entry, looked up): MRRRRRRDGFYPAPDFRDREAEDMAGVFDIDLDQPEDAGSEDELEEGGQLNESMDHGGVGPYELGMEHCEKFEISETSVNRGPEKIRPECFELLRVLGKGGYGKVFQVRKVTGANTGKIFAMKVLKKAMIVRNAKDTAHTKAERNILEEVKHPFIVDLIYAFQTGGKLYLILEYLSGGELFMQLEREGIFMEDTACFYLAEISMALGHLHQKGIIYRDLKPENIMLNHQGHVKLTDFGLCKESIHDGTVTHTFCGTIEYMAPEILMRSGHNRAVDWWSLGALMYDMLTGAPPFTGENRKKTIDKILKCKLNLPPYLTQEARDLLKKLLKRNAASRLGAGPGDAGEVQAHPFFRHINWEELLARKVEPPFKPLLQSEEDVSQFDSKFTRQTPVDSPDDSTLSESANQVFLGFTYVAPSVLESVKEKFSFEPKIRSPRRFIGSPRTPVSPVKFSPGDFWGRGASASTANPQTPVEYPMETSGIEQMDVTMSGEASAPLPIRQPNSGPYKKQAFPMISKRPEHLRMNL
Protein kinase C beta type (Homo sapiens), sequence (P05771 2-671 limits assumed): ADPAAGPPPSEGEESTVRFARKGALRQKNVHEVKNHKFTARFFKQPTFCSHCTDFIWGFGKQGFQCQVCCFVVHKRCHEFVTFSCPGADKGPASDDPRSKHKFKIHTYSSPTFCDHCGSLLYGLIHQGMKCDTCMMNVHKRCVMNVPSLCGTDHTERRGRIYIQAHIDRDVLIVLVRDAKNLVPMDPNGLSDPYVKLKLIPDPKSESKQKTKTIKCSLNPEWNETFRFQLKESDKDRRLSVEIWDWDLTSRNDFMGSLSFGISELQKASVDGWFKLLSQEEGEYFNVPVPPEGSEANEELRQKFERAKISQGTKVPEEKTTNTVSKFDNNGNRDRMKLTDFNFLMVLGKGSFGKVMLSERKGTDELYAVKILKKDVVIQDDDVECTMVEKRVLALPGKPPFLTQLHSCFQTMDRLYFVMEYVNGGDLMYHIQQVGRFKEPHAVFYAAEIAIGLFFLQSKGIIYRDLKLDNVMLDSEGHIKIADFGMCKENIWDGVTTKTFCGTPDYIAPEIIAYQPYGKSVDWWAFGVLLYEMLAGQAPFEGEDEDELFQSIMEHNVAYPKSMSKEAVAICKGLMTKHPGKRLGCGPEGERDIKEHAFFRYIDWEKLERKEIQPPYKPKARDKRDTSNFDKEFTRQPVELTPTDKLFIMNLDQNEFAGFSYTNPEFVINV

One may read the inhibition as the change of the read-out against control, counted positive when it falls. As for `CS(=O)(=O)Nc1cccc(-c2ccc3c(NC(=O)C4CC4)n[nH]c3c2)c1`, the inhibition in assay [1] came to 1.58%; in assay [2], 2.47%; in assay [3], 0.84%; in assay [4], 1.32%; in [5], 1.49%; in [6], 1.04%. The inhibition was 0.62% in assay [7]; 2.85% in assay [8]; 1.15% in assay [9]; 1.9% in assay [10]; -0.34% in assay [11]; 0.91% in assay [12]. Also, the inhibition was 1.02% in [13]; 0.79% in assay [14]; 1.61% in assay [15]; -1.18% in assay [16]; -0.16% in assay [17]; 1.82% in [18]. Also, the inhibition in assay [19] amounted to 3.34%; in [20], 1.6%.
`Oc1cccc(-c2nc(-c3ccccc3)[nH]c2-c2ccncc2)c1`: the inhibition is -0.93% in assay [1]; 2.63% in [2]; -0.32% in [3]; 0.92% in assay [4]; 3.05% in [5]; 4.64% in [6]. For the same compound, the inhibition worked out at 1.9% in assay [7]; 3.89% in assay [8]; 1.55% in [9]; 6.44% in assay [10]; 4.03% in assay [11]; 2.46% in assay [12]. For the same compound, the inhibition in assay [13] came to 6.88%; in assay [14], 0.69%; in [15] it was 3.01%; in assay [16] it was 2.07%; in [17] it was 8.23%; in [18], 2.41%. Further, the inhibition in [19] came out at 9.76%; in [20], 2.86%.
Turning to `Cc1ccc(C(=O)NC2CC2)cc1-c1ccc2[nH]ncc2c1`, the inhibition in assay [1] was 1.33%; in assay [2], 0.57%; in assay [3], 0.35%; in [4] it was 5.75%; in assay [5] it was -4.06%; in [6] it was -3.97%. The inhibition is -1.94% in assay [7]; -1.58% in [8]; -1.62% in assay [9]; -3.02% in assay [10]; -3.15% in [11]; -2.46% in assay [12]. Further, the inhibition is 0.47% in [13]; -0.47% in assay [14]; 0.07% in assay [15]; -0.41% in [16]; -0.31% in assay [17]; -4.21% in assay [18]. Further, the inhibition was -3.72% in [19] and -0.11% in assay [20].
Regarding `COc1cc(Nc2nccc(-c3cnn4ncccc34)n2)cc(OC)c1`, the inhibition was found to be 0.39% in assay [1]; 3.14% in assay [2]; 1.06% in [3]; 3.3% in assay [4]; 1.61% in [5]; 7.26% in assay [6]. Moreover, the inhibition in assay [7] worked out at 2.85%; in assay [8], 15.7%; in assay [9] it was 1.87%; in assay [10], 6.59%; in [11] it was 3.22%; in [12], 2.46%. The inhibition in [13] was found to be 10.7%; in assay [14], 12.4%; in assay [15], 64%; in [16], 0.12%; in assay [17] it was 8.95%; in assay [18], 3.16%. Besides, the inhibition turned out to be 3.86% in assay [19] and 0.71% in [20].
On to `O=C1Nc2ccccc2/C1=C/Nc1ccc2[nH]c(=O)[nH]c2c1`, for which the inhibition is -0.3% in assay [1]; 1.93% in [2]; -0.63% in [3]; -1.04% in assay [4]; 3.99% in [5]; 5.92% in assay [6]. The inhibition worked out at 3.86% in assay [7]; 16.6% in assay [8]; 2.55% in assay [9]; 11.1% in assay [10]; 9.34% in assay [11]; 2.27% in assay [12]. Also, the inhibition in assay [13] was determined as 4.1%; in [14], 0.57%; in assay [15] it was 2.34%; in [16], 0.19%; in [17], 4.33%; in assay [18], 3.3%. The results for the inhibition in assay [19] and in assay [20] were 3.84% and 2.03%, respectively.
For `Nc1nccc(-c2c(-c3ccc(F)cc3)ncn2CCCN2CCOCC2)n1`, the inhibition in assay [1] is 0.42%; in [2] it was 1.54%; in assay [3], 0.49%; in assay [4], 1.1%; in [5], 6.47%; in assay [6] it was 6.81%. Moreover, the inhibition in assay [7] came to 4.22%; in assay [8], 3.46%; in [9] it was 1.35%; in assay [10] it was 1.45%; in assay [11], 0.38%; in assay [12] it was 3.31%. The inhibition worked out at 9.33% in assay [13]; 0.84% in [14]; 4.5% in [15]; 1.5% in assay [16]; 7.05% in assay [17]; 4.26% in [18]. Further, the inhibition in assay [19] was 7.49%; in [20], 3.25%.
As for `NC(=O)c1cccc(Nc2nccc(Nc3cccc(F)c3)n2)c1`, the inhibition amounted to 1.84% in assay [1]; 0.87% in assay [2]; 0.04% in assay [3]; 1.43% in assay [4]; 1.48% in assay [5]; 0.2% in assay [6]. In addition, the inhibition was 0.68% in assay [7]; 1.21% in [8]; 0.38% in [9]; 1.99% in [10]; -1.35% in assay [11]; 1.44% in assay [12]. Besides, the inhibition in assay [13] was 0.76%; in assay [14] it was 0.15%; in assay [15], 4.54%; in assay [16], -2.22%; in assay [17], -5.72%; in assay [18], 1.84%. For the same compound, the inhibition in assay [19] amounted to 2.62%; in assay [20], 2.94%.
